In the library only some 10% were active in any assay of this set; here they are far more common.
GLS inh = qHTS for Inhibitors of Glutaminase (GLS); Potency, µM (top dose mostly 45.5 µM), inactives show at the highest dose activity change, negative = inhibition, most hits filed as inhibitors; Glutaminase kidney isoform, mitochondrial (Homo sapiens), O94925; GLS enzymatic activity, qHTS titration; 410,000 compounds, 0.21% hits; also: % is scaled to controls: 0 for no effect and ±100 for the full control effect
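hKGA in 45 mM KH2PO4 pH 8.2, 0.02% Tween-20 with pin-transferred compounds; 1 mM L-glutamine (stock) plus glutamate oxidase/HRP/Amplex Red coupling added. Fluorescence read initially and after 30 min at RT.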
G9a block = qHTS Assay for Inhibitors of Histone Lysine Methyltransferase G9a; Histone-lysine N-methyltransferase EHMT2 (Homo sapiens), Q96KQ7; G9a H3K9 monomethylation, AlphaScreen, 2 h; Potency, µM (top dose mostly 102 µM), inactives show top-dose activity, negative = inhibition, most hits filed as inhibitors; 350,000 compounds, 8.8% hits; AID 504332, 2011; also: % is scaled to controls: 0 for no effect and ±100 for the full control effect; nearly all actives have a fitted effect of over 75% in size
Target sequence (Q96KQ7 913-1193 limits assumed): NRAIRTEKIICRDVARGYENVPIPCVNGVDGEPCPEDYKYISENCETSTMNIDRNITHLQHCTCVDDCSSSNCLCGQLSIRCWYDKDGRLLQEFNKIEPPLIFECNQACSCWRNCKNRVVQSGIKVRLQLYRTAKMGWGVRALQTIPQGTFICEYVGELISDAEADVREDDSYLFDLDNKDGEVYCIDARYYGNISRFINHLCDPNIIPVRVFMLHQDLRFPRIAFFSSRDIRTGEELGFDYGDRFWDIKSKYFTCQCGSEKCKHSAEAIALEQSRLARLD
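Enzyme 20 nM + cpd, 15 min RT; add b-H3K9 pep 500 nM / SAM 20 uM; 2 h RT; anti-H3K9me1 Ab 0.5 ug/mL + SA donor / anti-rabbit acceptor beads 20 ug/mL each, 10 min; AlphaScreen read.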
BAZ2B block = qHTS Assay for Inhibitors of BAZ2B; Bromodomain adjacent to zinc finger domain protein 2B (Homo sapiens), Q9UIF8; AlphaScreen BAZ2B-H3K14Ac peptide displacement; Potency, µM (highest dose often 114 µM), inactives show at the highest dose activity change, negative = inhibition, actives largely listed as inhibitors; 360,000 compounds, 4.4% hits; AID 504333, 2011; also: % is scaled to controls: 0 for no effect and ±100 for the full control effect; nearly all actives have a fitted effect of over 60% in size
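Complex of BAZ2B and biotin-H3K14Ac (50 nM apiece) forms over 30 min at RT, then faces library compounds up to 110 uM for another 30 min; AlphaScreen beads added, 20 min dark incubation, luminescence read.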
HP1b binding inh = HTS for Inhibitors of HP1-beta Chromodomain Interactions with Methylated Histone Tails. AlphaScreen HP1-beta / biotin-H3K9me3 peptide binding. Chromobox protein homolog 1 (Homo sapiens), P83916. 390,000 compounds, 0.56% hits. Potency, µM (top dose mostly 114 µM), for inactives: top-dose activity change, negative = inhibition, hits mostly inhibitors. AID 540317, 2011; also: nearly all actives have a fitted effect of over 70% in size
Target sequence (P83916 whole entry, looked up): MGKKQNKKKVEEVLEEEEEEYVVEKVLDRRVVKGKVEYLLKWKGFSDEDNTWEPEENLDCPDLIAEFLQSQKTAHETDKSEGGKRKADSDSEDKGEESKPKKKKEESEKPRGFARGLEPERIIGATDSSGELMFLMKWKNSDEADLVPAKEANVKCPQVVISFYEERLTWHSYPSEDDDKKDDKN
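Compound inhibition of the preformed complex between 50 nM HP1-beta and 50 nM biotinylated H3K9me3 peptide was read by AlphaScreen. Buffer was PBS pH 7.4 with 0.01% Tween-20. Incubations ran 30 min at room temperature, with 10 ug/mL donor/acceptor beads.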
JMJD2A Tudor = qHTS Assay for Inhibitors of JMJD2A-Tudor Domain | Lysine-specific demethylase 4A (Homo sapiens), O75164 | AlphaScreen JMJD2A-Tudor / H3K4me3 peptide binding | Potency, µM (highest dose often 114 µM), for inactives: at the top dose activity change, negative = inhibition, usual class: inhibitors | 390,000 compounds, 4.4% hits | AID 504339, 2011; also: % is scaled to controls: 0 for no effect and ±100 for the full control effect; nearly all actives have a fitted effect of over 50% in size
L3MBTL1 inh = qHTS Assay for the Inhibitors of L3MBTL1 | 230,000 compounds, 0.66% hits | AlphaScreen L3MBTL1–H3K9me1 peptide binding | Potency, µM (top dose mostly 57.1 µM), for inactives: at the highest dose activity, negative = inhibition, actives largely listed as inhibitors | AID 485360, 2010; also: % is scaled to controls: 0 for no effect and ±100 for the full control effect; nearly all actives have a fitted effect of over 60% in size
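AlphaScreen proximity signal between nickel-chelate acceptor and streptavidin donor beads (final 10 ug/mL) reports binding of 50 nM L3MBTL1 to 75 nM biotin-H3 K9me1 peptide; complex incubated with compounds 30 min at room temperature; cefsulodin titration as control.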
The depositor's hits bear a star; ? = inconclusive; · = no result given; [ ] = remark or other dose. Calls follow the shape of the dose curve; as a rule, active = well fitted curve in the direction sought with a large enough effect; inconclusive = small, poorly fitted or top-dose-only effect, or another doubt; inactive = no such curve, though single readings can be large; an effect the other way counts as inactive or inconclusive. Potency is read from the fitted curve at half-maximal effect.

SMILES	GLS inh	G9a block	BAZ2B block	HP1b binding inh	JMJD2A Tudor	L3MBTL1 inh
CN1c2ccsc2/C(=N/Nc2ccc(F)cc2)CS1(=O)=O	?	14µM*	?	?	25µM*	-18%
O=C(NCCc1csc(-c2ccc(C(F)(F)F)cc2)n1)c1ccc(F)c(F)c1	-8%	3%[59 µM]	-6%	20%[57 µM]	11%	·
Cn1c(SCc2nc3ccccc3[nH]2)nnc1-c1cnccn1	7%	5%	10%	15%	-21%	2%
O=[N+]([O-])C1=CC=C2C(=NC3(CCCCC3)N2O)C1=NCCO	3%	?	50µM*	-34%	-16%	-12%
NC(=O)[C@@H]1CCOc2c(F)cc([N+](=O)[O-])cc2C(=O)N[C@@H](CO)C(=O)NCC(=O)N1	0%	?	-18%	19%	-12%	-3%
COC(=O)c1ccc(NC(=O)c2c(NCc3ccc(OC)c(OC)c3)sc3c2CCCC3)cc1	-30%	?	-39%	-8%	?	·
CN(C)CCOC(=O)C12CC3CC(C1)CC(C(=O)OCCN(C)C)(C3)C2	-6%	56µM*	1%	23%	3%	-25%
CCCCCn1c(CCCNC(=O)c2cccc(C)c2)nc2ccccc21	2%	3%[59 µM]	-23%	31%	-25%	·
CCOC(=O)CNC(=O)CSc1nc2nc(C)c(Br)cc2[nH]1	0%	35µM*	3%	44%	-2%	-3%
O=c1[nH]c2ccc(NCc3ccc(-c4ccccc4F)o3)cc2[nH]1	0%	-25%[59 µM]	-10%	28%	-16%	·
CCc1ccccc1NC(=O)CSc1ncc2c(n1)-c1ccccc1N(Cc1ccc(C)cc1)S2(=O)=O	-3%	-3%[59 µM]	0%	17%	6%	·
O=c1cc(-c2ccccc2)oc2cc(O)c(O)c(O)c12	13%	·	·	-10%	?	16µM*
CCCc1cnc2c(c1SCC(=O)NCc1ccc(C)cc1)c(=O)n(C)c(=O)n2C	-10%	10µM*	-23%	1%	-14%	·
Clc1ccc(C(CCN2CCCC2)Cc2ccccc2)cc1 (stereo not given)	4%	10µM*	50µM*	?	4µM*	·
Cc1ccc(S(=O)(=O)n2nc(-c3ccco3)nc2NCc2ccc(N(C)C)cc2)cc1	-27%	8.9µM*	10µM*	-15%	25µM*	·
CC(=O)N1CCC2(CCCN(c3ccc(-c4ccccc4)cc3)C2)CC1	·	-1%[12.7 µM]	·	·	·	·
CC(=O)CSc1nnc2cc(C)c3cc(C)cc(C)c3n12	3%	?	?	21%	-28%	·
CCc1ccc2[nH]c(=O)c(C(c3nnnn3CCOC)N3CCN(c4ccc(F)cc4)CC3)cc2c1 (stereo not given)	-3%	?	?	-20%	-25%[11.4 µM]	·
Cc1ccc(C)c(CSc2nc(-c3ccccc3F)nc3c2Cc2c(CO)cnc(C)c2O3)c1	0%	2%[59 µM]	-16%	56%	-6%	·
O=c1[nH]cc(-c2ccc(Br)cc2)n1Cc1ccccc1	-2%	11µM*	?	-38%	-28%	·
Cc1cc(C)c(OCCn2ccnc2)c(C)c1	-6%	3%[59 µM]	-31%	49%	-10%	-5%
O=C1C(=O)N(CCc2c[nH]c3ccccc23)C(c2cccnc2)/C1=C(/O)c1ccccc1 (stereo not given)	·	50µM*	-22%	·	·	-3%
COc1ccc(N(C)S(=O)(=O)c2cccc(C(=O)N3CCN(c4ccccc4)CC3)c2)cc1	-8%	?	-25%	5%	-20%	-11%
Oc1ccc(/C=N/Nc2nccnc2Cl)c(O)c1	18%	38%	14µM*	30%	50µM*	·
Cc1nnc2ccc(-c3ccc(NC(=O)c4ccco4)cc3)nn12	-8%	35µM*	-20%	14%	-5%	·
O=C(NCc1ccccc1)c1ccc(/C=N/O)nc1	33%	10µM*	56µM*	20%	7.9µM*	-6%

From PubChem BioAssay
